Results on 39 molecules are retold here after PubChem BioAssay (NCATS).

Inconclusive results are not listed. A call without a number means that no potency is given here. Activity calls are given as the source filed them. Calls follow the shape of the dose curve; as a rule, active = well fitted inhibition curve with a large enough effect; inconclusive = small, poorly fitted or top-dose-only effect; inactive = flat fitted curve, though single readings scatter.

Calcium and integrin-binding protein 1 (Homo sapiens), sequence (Q99828 whole entry, looked up): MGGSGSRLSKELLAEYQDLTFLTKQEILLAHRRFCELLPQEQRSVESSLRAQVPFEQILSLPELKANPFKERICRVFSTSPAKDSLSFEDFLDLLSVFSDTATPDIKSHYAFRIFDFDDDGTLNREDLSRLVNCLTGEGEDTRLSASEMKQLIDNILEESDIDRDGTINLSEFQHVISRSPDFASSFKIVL

This assay concerns the target Calcium and integrin-binding protein 1 (Homo sapiens) (UniProt Q99828). Kind of assay: Primary qHTS for Identification of Calcium Integrin Binding Protein 1 (CIB1) Competitor (AID 1508620).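 Also: GST tagged CIB1 binding a fluorescein labelled alphaIIb integrin peptide tracer; top concentration of the series differs between compounds.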 Particulars: CIB1-GST / FITC-alphaIIb peptide fluorescence polarization; series mostly up to 114 µM. The procedure, abridged: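 CIB1-GST (1 uM final) and compound incubated 15 min at room temperature before adding FITC-alphaIIb peptide tracer (100 nM final). Competition for binding read by fluorescence polarization (ex 480, em 540) after another 15 min at room temperature.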
Background: Quantitative high-throughput screening tests each substance at several concentrations.
Regarding `Cc1cc(C)nc(NC(=S)N2CCN(c3cc(Cl)cc(Cl)c3)CC2)c1`, the Potency result was “inactive”. As for `COc1cccc(C2c3c(ncn(-c4cccc(F)c4)c3=N)Oc3ccc4ccccc4c32)c1` (centres undefined), the Potency result was “inactive”. In the case of `Cc1ccc(N2CCC(CNc3nc(-c4ccccc4C(C)C)ncc3C)CC2)cn1`, the Potency entry was “inactive”. With `O=C(CNC(=O)c1ccc(-c2ccccc2)cc1)OC(C(=O)Nc1cc(C(F)(F)F)ccc1Cl)c1ccccc1` (centres undefined), the Potency entry is “inactive”.

Consider `N=c1c2c(ncn1-c1ccccc1)Oc1ccc3ccccc3c1C2c1ccc2c(c1)CCO2` (centres undefined), for which the Potency entry is “inactive”. For `COc1ccc(NS(=O)(=O)c2ccc3c(c2)CCC(=O)N3)cc1`, the Potency entry is “inactive”. On to `Nc1scc2c(C(=O)O)nn(-c3ccccc3)c(=O)c12`, for which the Potency result is “inactive”. For `CCC(C)N(C)C(=O)Cn1nc(-c2ccc(C)cc2)ccc1=O` (centres undefined), the Potency result is “inactive”. The result for `Cc1cn([C@H]2C[C@H](N[S+](=O)([O-])c3ccc4c(c3)OCCO4)[C@@H](CO)O2)c(=O)[nH]c1=O` reads “inactive”; that for `Oc1cccc2cc(NCc3ccccc3F)cnc12`, “inactive”. Take `CN(C)CCCNc1ccc(NC(=O)c2cccs2)cn1`: the Potency entry is “inactive”.

For `O=C1c2ccccc2NC(c2ccc(-c3ccc(F)cc3)o2)N1O` (centres undefined), the Potency entry is “inactive”.

Regarding `CC(C)Oc1ccc(-c2csc(N3CCC(C(N)=O)CC3)n2)cc1`, the Potency result is “inactive”. The result for `CCOC(=O)c1nn(-c2ccccc2)c(=O)c2c(N)sc(C)c12` reads “inactive”.

For the molecule `CC(C)(C)OC(=O)N1CCN(c2ccc(OCc3ccc(-c4ccc(C#N)cc4)o3)cc2)CC1`, the Potency result was “inactive”. The result for `CC(C)(C)OC(=O)NCCCNc1ncnc2ccc(-c3ccc4c(c3)OCO4)cc12` reads “inactive”; that for `CC(=O)c1ccc(N2CCN(S(=O)(=O)c3cc4c(cc3Cl)NC(=O)C4)CC2)cc1`, “inactive”.

For the molecule `Cc1cnc(-c2ccccc2C(C)C)nc1NCc1ccc(C(N)=O)cc1`, the Potency result is “inactive”. The result for `COc1ccc(C2Nc3ccccc3C(=O)N2Cc2ccco2)cc1COc1ccc(NC(C)=O)cc1` (centres undefined) reads “inactive”; that for `CC(=O)Nc1sc2c(c1-c1csc3ccccc13)CCNC2`, “inactive”. `COc1cccc(C2c3c(ncn(-c4ccncc4)c3=N)Oc3ccc4ccccc4c32)c1` (centres undefined): the Potency entry is “inactive”. Take `N#Cc1ccccc1OC1=NS(=O)(=O)c2ccccc21`: the Potency entry was “inactive”. Regarding `CC(=O)Nc1cccc(S(=O)(=O)Nc2ccc(C)c(C)c2)c1`, the Potency result was “inactive”. As for `O=S(=O)(Nc1ccc2ccccc2c1)c1ccc(NCc2ccc(Br)cc2O)cc1`, the Potency entry was “inactive”. In the case of `COc1cccc(C2c3c(ncn(CCCN4CCOCC4)c3=N)Oc3ccc4ccccc4c32)c1` (centres undefined), the Potency result was “inactive”. Take `Cc1ccc(OCCn2c(CCNC(=O)c3cccc(Cl)c3)nc3ccccc32)cc1`: the Potency result was “inactive”. For the molecule `N#Cc1ccc(Nc2nn3c(=O)c4ccccc4nc3s2)cc1`, the Potency result is “inactive”.

Take `Cc1csc(CNc2ncnc3ccc(-c4ccco4)cc23)c1`: the Potency entry is “inactive”. As to `COC(=O)c1ccc2c(c1)S(=O)(=O)NC2=O`, the Potency entry was “inactive”.

Take `NC(=O)C1CCN(c2nc(-c3cccc(Br)c3)cs2)CC1`: the Potency entry was “inactive”. Regarding `COc1cc(OC)cc(C2=Nn3c(nnc3-c3cccc(OC)c3)SC2)c1`, the Potency entry is “inactive”. Turning to `O=C1c2ccccc2C(=O)N1c1ccc(Cl)cc1`, the Potency entry is “inactive”. Turning to `Cc1ccc(NS(=O)(=O)c2cc3c(cc2Cl)CCC(=O)N3)cc1C`, the Potency entry is “inactive”. For `CC(=O)c1ccc(N2CCN(S(=O)(=O)c3ccc4[nH]c(=O)oc4c3)CC2)cc1`, the Potency entry is “inactive”.

Take `Cc1ccc(CN(C)c2ncnc3ccc(-c4ccc(C#N)n4C)cc23)o1`: the Potency entry is “inactive”.

For `O=S(=O)(NCc1ccccc1F)c1ccc(O)c2ncccc12`, the Potency entry was “inactive”.

As for `CC(C)(C)c1ccc(NC(=O)c2cccs2)cn1`, the Potency result was “inactive”. The result for `COc1cccc(-n2cnc3cc(C(=O)N4CCCCC4)ccc32)c1` reads “inactive”; that for `N#Cc1nc(Nc2cccc(Cl)c2)nc(NC2CCCC2)n1`, “inactive”.
